Data published in PubChem BioAssay (Tox21).
Inconclusive results are not listed. Calls of active or inactive are those of the source. Calls come from the whole dose curve; as a rule, active = well fitted activation curve with a large enough effect in the signal ratio in the repeat runs (not every such curve was filed as active); inconclusive = weak or mixed curves, or effect the other way; inactive = flat fitted curve, though single readings scatter; the % refers to the signal ratio.

molecular target: Bile acid receptor (Homo sapiens) (UniProt Q96RI1); test: qHTS assay to identify small molecule agonists of the farnesoid-X-receptor (FXR) signaling pathway (AID 743220); details: HEK293T FXR-UAS-bla, beta-lactamase FRET ratio, 16 h; series mostly up to 62.6 µM
Sequence (Q96RI1 whole entry, looked up): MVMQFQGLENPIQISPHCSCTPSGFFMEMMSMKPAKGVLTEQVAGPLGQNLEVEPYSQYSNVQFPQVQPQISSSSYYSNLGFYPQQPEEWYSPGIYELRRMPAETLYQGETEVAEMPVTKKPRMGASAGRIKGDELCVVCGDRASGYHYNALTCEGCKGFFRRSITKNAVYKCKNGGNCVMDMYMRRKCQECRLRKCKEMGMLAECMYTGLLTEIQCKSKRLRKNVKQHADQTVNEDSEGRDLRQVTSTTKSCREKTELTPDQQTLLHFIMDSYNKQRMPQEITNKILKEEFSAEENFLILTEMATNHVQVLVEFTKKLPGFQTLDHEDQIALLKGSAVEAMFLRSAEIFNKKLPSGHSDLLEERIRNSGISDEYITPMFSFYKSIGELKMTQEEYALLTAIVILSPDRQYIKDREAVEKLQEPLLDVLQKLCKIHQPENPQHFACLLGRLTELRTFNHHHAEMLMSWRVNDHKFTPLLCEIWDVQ
Excerpt: National Center for Advancing Translational Sciences [NCATS]
NIH Chemical Genomics Center [NCGC]
U.S. Environmental Protection Agency [EPA]
National Institutes of Environmental Health Sciences [NIEHS]
National Toxicology Program [NTP]
U.S. Food and Drug Administration [FDA]
The farnesoid-X-receptor (FXR), a nuclear hormone receptor, is highly expressed in liver, intestine, kidney and adrenal cortex. Natural ligands of FXR are the bile acids (Cholic acid, Chenodeoxy cholic acid etc). FXR is an important regulator of diverse metabolic pathways, including the bile acid homeostasis, lipid and glucose metabolisms. FXR regulates the expression of target genes by binding either as a monomer or as a heterodimer with the retinoid X receptor (RXR). Numerous studies have reported that FXR exerts protective function during cholestasis, diabetes, liver regeneration, and cancer. To identify compounds that activate FXR signaling, GeneBLAzer FXR-UAS-bla HEK 293T cell line (Invitrogen, Carlsbad, CA) containing a beta-lactamase reporter gene under the control of a UAS response element was used to screen the Tox21 10K compound library.
Tox21 Assay Protocol Summary:
FXR-bla cells were dispensed at 5000 cells/5uL/well in 1536-well black wall/clear bottom plates using a Multidrop Combi (Thermo Fisher Scientific, Waltham, MA) dispenser. After the assay plates were incubated at 37C and 5% CO2 for 5 h, 23 nL of compounds dissolved in DMSO, positive controls or DMSO only was transferred to the assay plate by a Pintool station (Kalypsys, San Diego, CA). The assay plates were incubated at 37C for 16 h. After 1 uL of LiveBLAzerTM B/G FRET substrate was added using a Bioraptr Flying Reagent Dispenser (FRD) workstation (Beckman Coulter, Indianapolis, IN), the plates were incubated at room temperature for 2 h, and fluorescence intensity was measured by an Envision plate reader (PerkinElmer, Shelton, CT).

Structure (SMILES)	outcome
Cc1ccccc1CCO	inactive
O=C(O)CNc1ccccc1	inactive
CCCCOc1ccc(N)cc1	inactive
CCCCCC1CCC(=O)O1 (stereo not given)	inactive
CCCCCCCCCC(C)C=O (stereo not given)	inactive
COc1ccc(C(=O)Nc2ccccc2)cc1[N+](=O)[O-]	inactive
CC1(C)[C@@H]2CC[C@]3(C2)[C@@H]1C(=O)CCC3(C)C	inactive
CC(=O)CC/C=C(\C)CC/C=C(\C)CC/C=C(\C)CCC=C(C)C	inactive
C(/C=C/C=C/Nc1ccccc1)=Nc1ccccc1	inactive
Cc1ccc(NC=O)c(C)c1	inactive
CC(C)(C)c1ccc(CCC=O)cc1	inactive
CCOc1cc(OCC)c(C(C)=O)cc1OCC	inactive
Nc1ncnc2c1ncn2[C@@H]1O[C@H](CO)[C@@H](O)[C@H]1O	inactive
CCCCCCCCNC	inactive
C=Cc1ccc(C=C)cc1	inactive
C1=COCCC1	inactive
CC1(C)CC(O)CC(C)(C)N1[O]	inactive
Cc1cc(SC2=C(O)C[C@@](CCc3ccc(N)cc3)(C(C)C)OC2=O)c(C(C)(C)C)cc1CO	inactive
CCC[Si](OC)(OC)OC	inactive
CCCCCCCCCCCCCCCCC(=O)O	inactive

Structure (SMILES)	outcome
CC(C)(C)c1cc(C=O)cc(C(C)(C)C)c1O	inactive
CCC(=O)O[C@]1(C(=O)COC)[C@@H](C)C[C@H]2[C@@H]3CCC4=CC(=O)C=C[C@]4(C)C3(F)[C@@H](O)C[C@@]21C (stereo not given in full)	inactive
CC(=O)S[C@H](C(=O)N[C@H]1Cc2ccccc2[C@H]2CCC[C@@H](C(=O)O)N2C1=O)C(C)C	inactive
O=C(c1ccco1)N1CCNCC1	inactive
C=C(C)C(=O)OCCCCCCCCCCOC(=O)C(=C)C	inactive
Clc1ccccc1-c1nc(-c2ccncc2)no1	inactive
O=C(O)c1ccccc1[N+](=O)[O-]	inactive
NC(=O)c1ccccc1	inactive
CCCC(=O)OCCC(C)C	inactive
CCCCCO	inactive
CC1=C(C)C(=O)C(C(CCCCCC(=O)O)c2ccccc2)=C(C)C1=O (stereo not given)	inactive
C[C@H](CN1CCCC1)C(=O)c1ccc(C(F)(F)F)cc1	inactive
C=CC(C)(O)CC/C=C(/C)CCC=C(C)C (stereo not given)	inactive
Nc1nc(Cl)nc2c1ncn2[C@H]1C[C@H](O)[C@@H](CO)O1	inactive
CC(C)(C)NCC(O)COc1ccc(NC(=O)NC2CCCCC2)cc1 (stereo not given)	inactive
O=C(Nc1ccc2c(c1)Cc1ccccc1-2)C(F)(F)F	inactive
CS(C)=O	inactive
O=C(O)COCC(=O)O	inactive
N#C[C@@H]1CC(F)(F)CN1C(=O)CNC1CC2CCC(C1)N2c1ncccn1 (stereo not given in full)	inactive
Clc1cc(Cl)c2c(c1)N=C1CCCCCN1C2	inactive
